Rab9 promoter act: activators of Rab9 promoter. Huh7 Rab9 promoter-luciferase reporter, luminescence, 24 h. Potency, µM (highest dose often 9.22 µM), hits mostly activators. 320,000 tested, 2.8% active; also: nearly all actives have a fitted effect of over 60% in size
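Luciferase signal after 10 min detection reagent at ambient indicates Rab9 promoter upregulation; stably transfected Huh7 cells were treated 24 h with compound in DMSO at 37 °C, 5% CO2.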
SMN2 splice up: SMN2 splice variant enhancement | HEK293 SMN2-luciferase splicing reporter, luminescence, 30-36 h | Potency, µM (top dose mostly 46.1 µM), most hits filed as activators | 210,000 tested, 2.8% active; also: nearly all actives have a fitted effect of over 55% in size
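HEK293 cells carry an SMN2 minigene-luciferase reporter in which exon 7 inclusion puts luciferase in frame. Cells were seeded at 2000 cells/well, attached for 10-12 hours, then exposed to compounds for 30-36 hours at 37C before ONE-Glo luminescence.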
ELG1 genotoxic: genotoxicity induction in ELG1-luciferase HEK293T cells | HEK293T ELG1-luciferase reporter, luminescence, 16 h | Potency, µM (highest dose often 46 µM), most hits filed as activators | 330,000 tested, 1.3% active; also: nearly all actives have a fitted effect of over 60% in size
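HEK293T cells expressing luciferase-tagged ELG1 were treated with compound or DMSO for 16 hr at 37°C. Luciferase activity was then read after 30 min with ONE-Glo at room temperature; rising signal flags genetic stress.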
NPC1 promoter act: activators of NPC1 promoter; 320,000 tested, 2.4% active; Potency, µM (top dose mostly 9.22 µM), most hits filed as activators; AID 485313; Huh7 NPC1 promoter luciferase reporter, 24 h; also: nearly all actives have a fitted effect of over 60% in size
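Huh7 reporter cells (NPC1 promoter driving luciferase) are dosed with compound for 24 h at 37 °C, 5% CO2; luciferase detection reagent is then added and luminescence measured after 10 min at ambient temperature.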
FLuc counter: inhibits or activates purified firefly luciferase, miR-21 counter-screen; P08659; purified FLuc, Km substrates, luminescence inhibition; Potency, µM (highest dose often 57.5 µM), most hits filed as inhibitors; 360,000 tested, 6.9% active; AID 588342; also: nearly all actives have a fitted effect of over 55% in size
Target sequence (P08659 whole entry, looked up): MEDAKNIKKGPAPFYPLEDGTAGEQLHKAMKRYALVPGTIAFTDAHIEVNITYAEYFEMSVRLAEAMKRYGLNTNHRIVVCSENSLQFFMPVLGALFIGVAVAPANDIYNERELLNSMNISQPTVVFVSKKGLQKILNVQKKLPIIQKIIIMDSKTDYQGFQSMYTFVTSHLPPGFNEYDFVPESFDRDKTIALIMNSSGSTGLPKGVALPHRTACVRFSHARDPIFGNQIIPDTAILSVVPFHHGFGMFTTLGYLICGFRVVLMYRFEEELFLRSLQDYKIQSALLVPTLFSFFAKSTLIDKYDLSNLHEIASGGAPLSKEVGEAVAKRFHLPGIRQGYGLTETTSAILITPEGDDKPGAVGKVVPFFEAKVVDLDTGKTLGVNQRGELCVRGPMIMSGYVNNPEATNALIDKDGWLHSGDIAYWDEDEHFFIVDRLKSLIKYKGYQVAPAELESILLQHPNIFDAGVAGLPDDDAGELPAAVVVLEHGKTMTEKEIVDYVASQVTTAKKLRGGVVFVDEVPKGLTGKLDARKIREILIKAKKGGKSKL
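Purified P. pyralis luciferase, 10 nM final, with Km-level 10 uM D-luciferin and 10 uM ATP in 50 mM Tris acetate pH 7.5, 10 mM Mg acetate, 0.01% Tween-20, 0.05% BSA; 6-point qHTS titration about 60 µM downward; luminescence read.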
ELG1 repair inh: inhibitors of ELG1-dependent DNA repair in HEK293T cells; AID 504467; Potency, µM (highest dose often 46.1 µM), hits mostly inhibitors; HEK293T ELG1-luciferase reporter, luminescence, 16 h; DNA damage induced by 5-fluorouridine; 330,000 tested, 2.3% active; also: nearly all actives have a fitted effect of over 55% in size
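Quantitative HTS, concentration-response format. 2,000 cells/well co-treated with 5-fluorouridine and compound, 16 hr in 5% CO2 at 37 °C; ONE-Glo luminescence read after 30 min.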
Each line names hits and unclear results; the compound was inactive in the other large screens. A selection: hits, their analogues and other compounds. The true share with any hit is near 9.4%. Calls follow the shape of the dose curve; as a rule, active = well fitted curve in the direction sought with a large enough effect; inconclusive = small, poorly fitted or top-dose-only effect, or another doubt; inactive = no such curve, though single readings can be large; an effect the other way counts as inactive or inconclusive.

COc1ccc(OCC(=O)N(C)Cc2ccccc2)cc1	none
CCN(c1ccccc1)S(=O)(=O)c1cc(NC(=O)Nc2ccccc2C#N)ccc1Cl	ELG1 repair inh 20.6µM
C=CCOC(=O)C(C#N)c1nc2ccccc2nc1N1CCN(Cc2ccccc2)CC1 (configuration not stated)	ELG1 repair inh inconclusive
Cc1ccc(C(=O)Nc2ccc(CN3CCS(=O)(=O)CC3)cc2)cc1C	Rab9 promoter act inconclusive, NPC1 promoter act inconclusive, FLuc counter 19µM, ELG1 repair inh inconclusive (no result: SMN2 splice up)
CC(/C=N/NC(=O)c1ccc(Br)cc1)=C\c1ccccc1	ELG1 genotoxic inconclusive, FLuc counter inconclusive, ELG1 repair inh inconclusive
CCOc1ccc(Nc2nc(Cc3nnc(SCC(=O)O)o3)cs2)cc1	FLuc counter 8.5µM
O=c1cc(-c2ccc(F)cc2)[nH][nH]1	none
O=C(Nc1nc2cc3c(cc2s1)OCO3)C1=COCCO1	Rab9 promoter act 0.251µM, SMN2 splice up 0.501µM, ELG1 genotoxic 0.411µM, NPC1 promoter act 0.631µM, FLuc counter 0.19µM, ELG1 repair inh inconclusive
CC(C)c1ccc(NC(=S)NNC(=O)c2cccs2)cc1	Rab9 promoter act inconclusive, SMN2 splice up inconclusive, ELG1 genotoxic inconclusive, NPC1 promoter act inconclusive, FLuc counter 21.3µM, ELG1 repair inh inconclusive
CC(N)(Cc1ccc(O)c(O)c1)C(=O)O (configuration not stated)	none (no result: ELG1 genotoxic, FLuc counter, ELG1 repair inh)
COCc1cc(=O)n2c(-c3ccc(C)cc3)n[nH]c2n1	SMN2 splice up inconclusive, FLuc counter 9.53µM, ELG1 repair inh inconclusive
CCOCCCN1C(=O)CN(C2CCCCCC2)C(=O)C1c1ccc(OC(C)C)c(OC)c1 (configuration not stated)	none (no result: Rab9 promoter act, SMN2 splice up, ELG1 genotoxic, NPC1 promoter act, ELG1 repair inh)
COc1ccc(N2CCN(C(=O)CCS(=O)(=O)c3cc4c(cc3Cl)NC(=O)CO4)CC2)cc1	none (no result: Rab9 promoter act, SMN2 splice up, ELG1 genotoxic, NPC1 promoter act, ELG1 repair inh)
COc1ccc2c(c1)-c1nc(NC(=O)c3ccc(OC)c(Br)c3)sc1CC2	none (no result: Rab9 promoter act, ELG1 genotoxic, NPC1 promoter act, ELG1 repair inh)
Cc1ccc2nc(COc3ccc(Cl)cc3)cc(=O)n2c1	Rab9 promoter act 1.26µM, SMN2 splice up 12.6µM, NPC1 promoter act 3.55µM, FLuc counter inconclusive, ELG1 repair inh inconclusive
O=C(Nc1ccc(NC(=S)NC(=O)c2cccs2)cc1)c1ccccc1	ELG1 repair inh inconclusive
CC(/C=N/NC(=O)CSc1ccccn1)=C\c1ccc(C(C)C)cc1	SMN2 splice up inconclusive, ELG1 genotoxic inconclusive, NPC1 promoter act inconclusive, FLuc counter inconclusive, ELG1 repair inh inconclusive
CCOc1ccc(/C=C/c2nc(C#N)c(Nc3ccc(OC)cc3)o2)cc1	none (no result: Rab9 promoter act, ELG1 genotoxic, NPC1 promoter act, ELG1 repair inh)
COc1ccc(C=C2C(=O)c3ccccc3C2=O)cc1O	FLuc counter 3.38µM
CC(=O)Nc1ccc2nc(NC(=O)C(Cl)(Cl)Cl)sc2c1	FLuc counter 15µM, ELG1 repair inh inconclusive (no result: SMN2 splice up)
CC(C)c1nc(-c2ccc([N+](=O)[O-])cc2)cs1	FLuc counter 17µM, ELG1 repair inh inconclusive
Cc1ccc(-n2nc3c(=O)n(C(C)C(=O)NCc4ccc(OC(C)C)cc4)nc(C)c3c2C)cc1 (configuration not stated)	none (no result: Rab9 promoter act, SMN2 splice up, ELG1 genotoxic, NPC1 promoter act, ELG1 repair inh)
Cc1ccc(CSCCNC(=O)c2ccc(Cl)c(S(=O)(=O)N3CCOCC3)c2)cc1	ELG1 repair inh 23µM
CC(=O)NCCc1nc2cc(NC(=O)c3ccc(Cl)cc3)ccc2n1C	Rab9 promoter act 1.12µM, ELG1 genotoxic 5.8µM, NPC1 promoter act 0.708µM, FLuc counter 8.49µM, ELG1 repair inh inconclusive (no result: SMN2 splice up)
N/C(=N\OC(=O)CCCc1ccccc1)c1ccccn1	FLuc counter 2.13µM, ELG1 repair inh inconclusive
CN(C)c1ccc(NC(=O)c2ccc(Cn3cc([N+](=O)[O-])cn3)cc2)cc1	FLuc counter 12µM, ELG1 repair inh inconclusive
CC(CSc1nc2ccccc2s1)Cn1c(N2CCCC2)nc2c1c(=O)[nH]c(=O)n2C (configuration not stated)	ELG1 repair inh 15µM
COc1cc(/C=C(/C(=O)c2cccs2)c2nc3ccccc3[nH]2)cc(OC)c1O	FLuc counter 2.39µM, ELG1 repair inh inconclusive
CCCN1C(=O)c2cc(C(=O)Nc3ccccc3OC)ccc2C1Nc1ccccc1OC (configuration not stated)	ELG1 repair inh inconclusive (no result: SMN2 splice up)
Cc1nc2ccc(NC(=O)c3ccc(S(=O)(=O)N(C)C)cc3)cc2s1	none
COc1ccc([C@H]2[C@H](C(=O)C(C)(C)C)N3N=Cc4ccccc4C3C23C(=O)OC(C)(C)OC3=O)cc1 (some centres not stated)	SMN2 splice up 14µM
CN(C1CCCCC1)S(=O)(=O)c1ccc2c(c1)c(=O)c(C(=O)N1CCN(c3ccccc3)CC1)cn2C	none (no result: Rab9 promoter act, ELG1 genotoxic, NPC1 promoter act, ELG1 repair inh)
COc1ccc(C(=O)N/C(=C/c2cccs2)c2nc3ccccc3[nH]2)cc1OC	FLuc counter inconclusive, ELG1 repair inh inconclusive
CC(/C=N/NC(=O)c1cc(-c2ccncc2)nc2ccccc12)=C\c1ccco1	ELG1 repair inh inconclusive
CN(C)c1ccc(/C=N/NC(=O)CSc2ccccn2)cc1	Rab9 promoter act inconclusive, ELG1 genotoxic inconclusive, FLuc counter 12µM, ELG1 repair inh inconclusive (no result: SMN2 splice up)
COc1cccc(-n2c(SCC(=O)Nc3sc4c(c3C(N)=O)CCC4)nc3ccccc3c2=O)c1	ELG1 repair inh 6.5µM
COc1cccc(CNc2ccc3[nH]c(=O)[nH]c3c2)c1OCc1ccc(F)cc1	ELG1 repair inh inconclusive (no result: SMN2 splice up)
C=CCn1c(SCc2csc(-c3ccc(C)cc3)n2)nnc1-c1ccccc1OC	FLuc counter 21.3µM (no result: SMN2 splice up)
CC(C)c1ccccc1-n1c(SCc2cc(=O)oc3ccc4ccccc4c23)nnc1-c1cccnc1	ELG1 repair inh 23µM
